Reference: PubChem BioAssay AID457 (Sanford-Burnham Center for Chemical Genomics, 2006)
Hit rate of the full screen: of about 10,000 compounds, about 20 (0.2%) were called active. No rule for the calls is given here. A selection follows.

Assay: enhancers of VCAM-1 display on endothelial cells, imaging, high-content imaging, pooled HUVEC, TNFa stimulus (AID 457);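 as to augmentation: cells exposed to compound for 24 hours before fixing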
Conditions: TNFa-induced VCAM-1 immunofluorescence imaging;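 compounds tested at 5 µM in the well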

augmentation, inactive:
O=C(COC(=O)C1=COCCO1)Nc1ccccc1Oc1ccccc1
O=C(CN1C(=O)CSC1=O)Nc1ccc(N2CCOCC2)cc1
CCN(CC)CCN1C(=O)C(=O)/C(=C(/O)c2c(C)[nH]c(C(=O)OC)c2C)C1c1ccco1 (centres undefined)
CCNC(=O)N(C)c1nncnc1C(=O)NC
Cc1noc(C)c1S(=O)(=O)N1CCC(C(=O)N2CCN(Cc3ccc4c(c3)OCO4)CC2)CC1
O=C(CSc1nnc(-c2ccncc2)n1-c1ccc(F)cc1)NC(=O)NCc1ccco1
COc1ccc(S(=O)(=O)NC(CC(=O)NCc2ccco2)c2ccco2)cc1 (centres undefined)
COc1ccc2nc(NC(=O)C3CCCN(S(=O)(=O)c4cccc5nsnc45)C3)sc2c1 (centres undefined)
COC(=O)C(CCCCNC(=O)OCc1ccccc1)NC(=O)CN (centres undefined)
CCCCC(CC)Cn1c2nc3ccccc3nc2c2c(=N)oc(C)nc21 (centres undefined)
O=C(CCCN1C(=O)c2ccccc2C1=O)NCc1cccnc1
CCN(CC)S(=O)(=O)c1cccc(-c2nnc(SCC(N)=O)n2CCc2ccccc2)c1
CCc1c(C(=O)Nc2cc(C)ccc2OC)[nH]c(C)c1C(C)=O
COC(=O)c1ccc(-c2nn(C)c(=O)c3ccccc23)cc1
Cc1cc2ncn(S(=O)(=O)c3ccc(S(=O)(=O)N4CCOCC4)cc3)c2cc1C
Cc1ccccc1NC(=O)CN1CCC(NC(=O)Nc2ccccc2)CC1
O=C(Nc1ccc(O)cc1)C1CCCN1S(=O)(=O)c1ccc(F)cc1 (centres undefined)
O=c1c2ccccc2cnn1-c1nc2ccccc2s1
CCc1nnc(NC(=O)CSc2nc3ccccc3s2)s1
Cc1cccc(C(=O)N(C)c2nnc(-c3ccncc3)s2)c1
CCOC(=O)CC1(CC(=O)OCC)NC(=O)c2c(C)sc(C(=O)OCC)c2N1
CCSc1nc(-c2ccc(OC)cc2)ccc1C#N
COC(=O)c1ccccc1NC(=O)c1cc(-c2ccc(OC)c(OC)c2)on1
Cc1cccc(N(CC(=O)Nc2ccc(CC#N)cc2)S(C)(=O)=O)c1
COc1ccc(CN(C(=O)c2oc3ccccc3c2C)C2CCS(=O)(=O)C2)cc1 (centres undefined)
Cn1c(=O)c2ncn(CC(=O)NCCOc3ccc(C(C)(C)C)cc3)c2n(C)c1=O
CSc1nc2ccc(S(=O)(=O)N3CCOCC3)cc2s1
Cn1c(Cc2cccs2)nnc1SCC(=O)N1CCc2ccccc21
O=S(=O)(c1cccc(S(=O)(=O)N2CCC(N3CCCCC3)CC2)c1)N1CCOCC1
Cc1ccccc1CS(=O)(=O)Cc1ccc(C(=O)NCCCN2CCOCC2)o1
COc1cccc(-c2noc(CCC(=O)NC3CCCCC3)n2)c1
CCOC(=O)CSC1=Nc2ccccc2C2=NC(CC(=O)NCc3ccc(OC)cc3)C(=O)N12 (centres undefined)
Cc1cc(NC(=O)C23CCC(C)(c4nc5cc(Cl)c(Cl)cc5nc42)C3(C)C)no1 (centres undefined)
Cc1ccc(/C(O)=C2\C(=O)C(=O)N(CCCN(C)C)C2c2ccccn2)cc1 (centres undefined)
O=C(OCc1ccc2c(c1)OCO2)c1ccc(S(=O)(=O)N2CCCCC2)cc1
CCN(CC)S(=O)(=O)c1ccc(S(=O)(=O)N(Cc2ccccn2)Cc2ccco2)cc1
O=C(COc1ccc(S(=O)(=O)NC2CCCCC2)cc1)NCc1ccccn1
CCCCOc1ccc(N(CC(=O)NC2CCCC2)C(=O)CCC(=O)Nc2ccccn2)cc1
CS(=O)(=O)Nc1ccc(C(=O)NCc2ccco2)cc1
CCN(Cc1nc2cc(OC)c(OC)cc2c(=O)[nH]1)C(=O)c1ccc(S(=O)(=O)N(C)C)cc1
O=C(CP(=O)(c1ccccc1)c1ccccc1)N1CCCCC1
Cc1cnc(C(=O)Nc2ccc(N3CCN(C(=O)OC(C)(C)C)CC3)cc2)cn1 14.8%
COc1cccc(N2CCN(CC(=O)Nc3nnc(-c4ccccc4)s3)CC2)c1
Oc1ccc(N2CCN(C(c3ccncc3)c3nnnn3C3CCCC3)CC2)cc1 (centres undefined)
C1CCC2=NCCCN2CC1
CCOc1ccc(N(CC(=O)Nc2ccc(F)c(F)c2)S(=O)(=O)c2c(C)noc2C)cc1
COc1cc(Cl)c(C)cc1NC(=O)COC(=O)c1cnc(C)cn1
O=C(CC1CCCCC1)NCc1ccccn1
COc1ccccc1CNS(=O)(=O)c1ccc(NC(C)=O)cc1
COc1ccc(S(=O)(=O)NC2CCCCC2)c(C)c1C
Cc1nc2ccc(S(=O)(=O)NCC(=O)N3CCc4ccccc4C3)cc2s1
CCOc1ccccc1Nc1nc2ccccc2[nH]1
Cc1ccc2nc(-c3ccc4c(c3)OCCO4)cc(C(=O)O)c2c1
COc1ccc(C(=O)NCCc2nnc(SCc3nc4ccccc4c(=O)[nH]3)n2C)cc1
Cc1cc(NC(=O)c2cc3ccccc3o2)cc(C)c1OCC(=O)N1CCOCC1
Cc1c(C(=O)OCC(C)C)[nH]c2c1C(=O)CC(c1ccco1)C2 (centres undefined)
CC(NC(=O)c1ccc(F)cc1)C(c1cccs1)N1CCN(C)CC1 (centres undefined)
C=CCN1C(=O)C2(C(C#N)=C(N)Oc3n[nH]c(CCC)c32)c2ccccc21 (centres undefined)
CCOC(=O)c1c(NC(=O)OC)sc(C(=O)N(C)C)c1C
COc1ccc(N(C)C(=O)CCS(=O)(=O)c2cccc3nonc23)cc1
COc1ccc(CCNC(=O)CCN2C(=O)C3CC=CCC3C2=O)cc1OC (centres undefined)
O=C(Nc1ccccc1)c1cnc2n(c1=O)CCS2
C=CCn1cnc2c(NCc3ccccc3)ncnc21
Cc1cc(C)n(S(=O)(=O)c2cc(C(=O)O)c(Cl)cc2Cl)n1
CCOC(=O)C1=C(CN2CCOCC2)NC(=O)NC1c1cc(C)ccc1C (centres undefined)
O=C(O)CC(NC(=O)c1ccccc1NC(=O)c1ccccc1)C(=O)O (centres undefined)
COc1ccc2cc(CN(CCO)C(=O)c3ccc(Br)cc3)c(=O)[nH]c2c1
COc1cc(OC)cc(-c2nnc(SCC(=O)Nc3cc(C)on3)o2)c1
Cc1ccc(C(=O)OCC(=O)Nc2ccc3c(c2)OCO3)o1
Cc1cc2ccccc2c(=O)n1CC(=O)N(C)c1ccc(F)cc1
CC(Oc1ccccc1)C(=O)Nc1ccc(S(=O)(=O)NCC2CCCO2)cc1 (centres undefined)
Cn1c(NC(=O)c2cccc(Cn3cc(Cl)cn3)c2)nc2ccccc21
Cc1cc2c(s1)c1cnn(CC(=O)NCCc3ccccc3)c(=O)c1n2C
COc1ccc2c(c1)CCc1c(C(=O)N3CC4(C)CC3CC(C)(C)C4)noc1-2 (centres undefined)
O=C(Cn1ccc2ccccc2c1=O)NCCC(=O)N1CCN(C(=O)c2ccco2)CC1
CCN(CC)C1CCCCC1NS(=O)(=O)c1ccc(Cl)cc1 (centres undefined)
Cn1c(=O)cc(OCC(=O)N2CCN(c3cccc(C(F)(F)F)c3)CC2)c2ccccc21
COCCNC(=O)CN1CCN(C(c2ccccc2)c2ccccc2)CC1
Cc1ccc(CN2CCN(C(=O)C3CCC3)CC2)cc1
Cc1cc(NC(=O)CCOc2ccccc2)no1
COc1ccc(N2C(=O)C3CCCN3C2c2ccc(F)cc2)cc1Cl (centres undefined)
O=c1c2cnn(-c3ccccc3)c2ncn1/N=C/c1ccncc1
COC(=O)c1[nH]c2ccc(C)cc2c1NC(=O)CN1CCN(C(=O)c2ccccc2)CC1
CC1Cc2cc(/C(O)=C3/C(=O)C(=O)N(CCN4CCOCC4)C3c3cccc(O)c3)ccc2O1 (centres undefined)
Clc1ccc(-c2nnc3sc(-c4ccc(Br)o4)nn23)cc1
CCCCN(CCCNC(=O)C1CCN(S(=O)(=O)CC)CC1)c1ccccc1
CS(=O)(=O)N(CC(=O)N1CCN(c2cccc(Cl)c2)CC1)C1CCCCC1
CC1CCN(CCCNC(=O)c2coc3nc4ccccc4nc23)CC1
COc1ccc(-c2nnc(SCC#N)o2)cc1
O=C(CSc1nnnn1-c1ccc2c(c1)OCO2)NCc1cccs1
CCOC(=O)N1CCN(C(=O)c2csc3c2CCCCC3)CC1
Cc1cccc(-n2ncc3c(NCc4ccccn4)ncnc32)c1
CCCN(CCC)C(=O)c1c(C)[nH]c(C(=O)OCC)c1C
CCOC(=O)c1ccc2nc(C)c3c(c2c1)OC(C)C3 (centres undefined)
Cc1c(NC(=O)C2CCCNC2=O)c(=O)n(-c2ccccc2)n1C (centres undefined)
O=C1CC(c2ccccc2)Cc2nc(N3CCc4ccccc43)ncc21 (centres undefined)
CC(=O)N1CCN(c2ccc(S(=O)(=O)N3CCCCC3)cn2)CC1
COc1cc(OC)cc(-c2nc3cc(C)ccc3o2)c1
CC1CN(C(=O)CSc2nnc(-c3ccc(Cl)cc3)n2C)CC(C)O1 (centres undefined)
CCCOc1ccccc1NC(=O)c1ccc(N)cc1
C=CCSc1ncccc1C(=O)O
CCN(CCNC(=O)C1CCN(S(=O)(=O)CC)CC1)c1ccccc1
Cc1oc2cc3c(C(=O)OCCN(C)C)c(C)oc3cc2c1C(=O)OCCN(C)C
Cc1nc(CNS(=O)(=O)c2cccc(F)c2)cs1
CCN(CC)c1ccc2c(c1)CCCN2
Cc1onc(-c2ccccc2)c1C(=O)N1CCCSC1=Nc1ccccc1
COCCN1CCN(c2c(C)c(C)nc3cc(-c4cccc(OC)c4)nn23)CC1
C=CCN1C(=O)C2(/C(=C(\O)c3ccc4c(c3)OCCO4)C(=O)C(=O)N2CCCOC)c2ccccc21 (centres undefined)
C=CCOc1nc(N2CCCC2)nc(N2CCCC2)n1
